High-throughput results (PubChem BioAssay)
KDM5B inhibitor: KDM5B demethylase inhibition. Q9UGL1. KDM5B demethylase, FDH-coupled NADH fluorescence (FDH is formaldehyde dehydrogenase). Potency, µM (titrated, usually from 57.7 µM), usual class: inhibitors. 2.6% of 220,000 active; active = well fitted inhibition curve with a large enough effect; inconclusive = small, poorly fitted or top-dose-only effect; inactive = no such curve, though single readings can be large or run the other way; also: potency is read from the fitted curve at half-maximal effect; 0% is about no effect; nearly all actives have a fitted effect of over 70% in size
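KDM5BΔAP (200 nM final) in 50 mM HEPES pH 7.5, 0.01% Tween-20 was preincubated 10 min at RT with compound over a concentration range. Substrate mix (H3K4me3 12.5 µM, α-KG 25 µM, Fe²⁺, ascorbate, NAD⁺, FDH) was added, and NADH fluorescence change over 30 min gave dose-response curves.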
IP6K1 inhibitor: inhibitors of human IP6K1. Q92551. IP6K1 kinase, ADP-Glo luminescence, 2 h; hits give low values. activity change, % (series mostly up to about 58 µM). 0.81% of 140,000 active; in the data active = activity change below about -25%; also: % is scaled to controls: 0 for no effect and ±100 for the full control effect
Target sequence (Q92551 whole entry, looked up): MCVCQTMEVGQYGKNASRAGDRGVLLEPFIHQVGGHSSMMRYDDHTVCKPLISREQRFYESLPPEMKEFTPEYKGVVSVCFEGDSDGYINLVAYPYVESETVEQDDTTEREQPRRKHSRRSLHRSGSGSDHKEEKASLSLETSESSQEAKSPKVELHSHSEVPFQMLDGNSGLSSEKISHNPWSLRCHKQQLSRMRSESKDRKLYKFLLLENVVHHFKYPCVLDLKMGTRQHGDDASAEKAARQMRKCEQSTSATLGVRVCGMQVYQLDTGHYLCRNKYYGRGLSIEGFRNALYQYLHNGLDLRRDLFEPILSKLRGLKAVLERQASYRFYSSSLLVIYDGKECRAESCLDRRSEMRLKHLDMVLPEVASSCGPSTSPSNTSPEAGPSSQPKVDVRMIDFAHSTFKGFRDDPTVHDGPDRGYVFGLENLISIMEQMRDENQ
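ADP-Glo luminescence measures ADP made by human IP6K1 during a 2 h RT reaction with ATP/IP6 (mix at 1.3 mM/130 uM); top library doses 57.5 and 19.1 uM final.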
* marks the source's active call; other numbers are inactive results. An excerpt weighted towards active compounds, which were near 2.7% of everything screened.

CC(=O)c1c(C)[nH]c(C(=O)C(C)Sc2ccc(F)c(Cl)c2)c1C (configuration not stated) was read as KDM5B inhibitor inactive.
Screening COc1ccc(NC(=O)c2nc3ccccc3nc2OC)cc1OC returned KDM5B inhibitor inactive.
`Cc1ccc2nc3c(n2c1)C(c1ccccc1OCCN(C)C)CC(=O)NC3` (configuration not stated) gave KDM5B inhibitor 32µM* and IP6K1 inhibitor -3.
For CN1CCCC2(C1)CN(C)c1ccc(C(=O)NCCc3ccccc3)cc12 (configuration not stated) the results were KDM5B inhibitor 32µM* and IP6K1 inhibitor 9.
Screening COCCNC(=O)CCCN1C(=O)COc2ccc(C(=O)COc3cc(C)cc(C)c3)cc21 returned KDM5B inhibitor inconclusive and IP6K1 inhibitor 4.
Screening O=C(C1CCCC1)N1C[C@@H](CO)[C@@H]2Oc3c(F)cccc3[C@@H]21 returned IP6K1 inhibitor 20.
Screening c1cc2c(cc1N1CCC(N[C@H]3C[C@@H]4OCC[C@H]34)CC1)CCC2 returned KDM5B inhibitor inactive and IP6K1 inhibitor 29.
For COCCn1c(=O)c2c(nc(-n3nc(C)c(C)c3C)n2Cc2ccccc2)n(C)c1=O the results were KDM5B inhibitor inactive.
For O=C(Nc1cccc(F)c1)c1nc2ccccc2nc1N1CCOCC1 the results were KDM5B inhibitor inactive.
`COc1ccccc1-c1onc(C)c1C(=O)NCc1ccccc1C` gave KDM5B inhibitor inconclusive and IP6K1 inhibitor 32.
For Cc1cc(-c2nc(C3CCOC3)no2)c2ccccc2n1 (configuration not stated) the results were KDM5B inhibitor 28µM* and IP6K1 inhibitor -5.
Screening O=C(CCc1nnn2c1CN(C(=O)c1cccc3[nH]ccc13)CC2)N1CCCC1 returned KDM5B inhibitor 28µM* and IP6K1 inhibitor -9.
O=C1Nc2ccccc2CN(CC2CCCC2)C12CCNC2 (configuration not stated) was read as KDM5B inhibitor 89µM* and IP6K1 inhibitor -18.
CCOC(=O)C1(Cc2ccc(F)cc2F)CCCN(C(=O)c2c(C)nc3ncccn23)C1 (configuration not stated) was read as KDM5B inhibitor 32µM* and IP6K1 inhibitor -6.
Screening CC1=C[C@@H](CN2CCC[C@H]2CO)[C@H](C(C)C)C[C@H]1Cc1nnc(-c2ccc(N(C)C)cc2)o1 returned KDM5B inhibitor 11µM* and IP6K1 inhibitor 30.
`CC(C)NC(=O)c1nc(C(C)(C)C)c2ccccn12` gave KDM5B inhibitor 112µM* and IP6K1 inhibitor -10.
Screening Cc1ccc(Nc2ccnc(N3CCCC(C(=O)NCC4CCCCCC4)C3)n2)cc1 (configuration not stated) returned IP6K1 inhibitor -11.
`COC(=O)CNC(=O)c1cc(-c2ccccc2)nc2c1cnn2C` gave IP6K1 inhibitor -8.
`CCn1nccc1C(=O)N1CCCC(n2cc(-c3nc(-c4ccccc4)no3)nn2)C1` (configuration not stated) gave KDM5B inhibitor inactive and IP6K1 inhibitor 15.
`O=C1NC2(CCN(Cc3ccc(OC(F)(F)F)cc3)C2)COc2ccccc21` (configuration not stated) gave KDM5B inhibitor 22µM* and IP6K1 inhibitor 5.
For Cc1ccc2c(C(=O)NCc3ccccc3C(F)(F)F)cc(NC(=O)C(C)C)cc2n1 the results were KDM5B inhibitor 25µM* and IP6K1 inhibitor 4.
COC(=O)N1CCC2(CC1)C(=NC1CCCCC1)NC(=O)N2c1cccnc1 was read as KDM5B inhibitor inactive and IP6K1 inhibitor 0.
Cc1noc2c(N3CCN(Cc4ccccc4)CC3)cc(-c3cccnc3)nc12 was read as KDM5B inhibitor inactive and IP6K1 inhibitor 22.
For O=c1c2nc(-c3ccccc3C(F)(F)F)ccc2ncn1C1CC1 the results were KDM5B inhibitor inactive and IP6K1 inhibitor 8.
O=C(NCCCn1cccn1)c1ccccc1OC1CCN(Cc2ccccn2)CC1 was read as KDM5B inhibitor inactive and IP6K1 inhibitor 6.
`COc1ccccc1Nc1ccnc(N2CCC[C@H]2C(=O)NC2CCCCC2)n1` gave IP6K1 inhibitor -7.
Cc1cn2nc(C(=O)NCc3ccc(F)cc3F)cc2c(N2CCSCC2)n1 was read as KDM5B inhibitor inconclusive and IP6K1 inhibitor 5.
Screening O=C(c1ccc(F)cc1)N1CCCC(c2nc(-c3ccc(F)cc3)no2)C1 (configuration not stated) returned IP6K1 inhibitor -2.
`COCCNC(=O)c1ccc2c(c1)N(C)C(CC(=O)N1CCC(O)CC1)CO2` (configuration not stated) gave KDM5B inhibitor 28µM* and IP6K1 inhibitor -10.
